Assay results reported in PubChem BioAssay (NCI).
Compounds without any hit were thinned out: in the full panel of roughly 79,000, 15% have a hit. Activity calls are given as the source filed them. Rule as the data show it: active = growth inhibition above about 70%; inactive = the rest. Where a SMILES comes first, the peptide text is derived from it. [ ]: non-standard residue; d: D form. The star is where a group is joined. Nle = CCCC[CH](N)C(=O)O; Cbz = O=C(OCc1ccccc1)*

How the values were obtained:
[1] = NCI Yeast Anticancer Drug Screen. Data for the rad50 strain (AID 155);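 also: 0% = growth of vehicle-only cultures of the same strain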; details: S. cerevisiae rad50 strain growth inhibition; at 50.0 µM; hits give high values
How it was run: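 A DNA repair-deficient yeast mutant serves as the test organism; compound-induced growth inhibition is calculated against vehicle-treated cells.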

[2] = NCI Yeast Anticancer Drug Screen. Data for the mec2-1 strain (AID 157); details: S. cerevisiae mec2-1 strain, at 50.0 µM, hits give high values
How it was run: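 mec2-1 yeast strain, carrying an alteration in DNA damage repair or cell cycle control, was exposed to compounds; growth inhibition was measured relative to vehicle-treated controls.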

[3] = NCI Yeast Anticancer Drug Screen. Data for the sgs1 mgt1 strain (AID 161);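 also: 0% = growth of cultures given vehicle only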; details: S. cerevisiae sgs1 mgt1 strain, at 50.0 µM, hits give high values
How it was run: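 Compounds are added to genetically altered yeast, and growth is compared with cultures given vehicle alone to give percent inhibition.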

[4] = NCI Yeast Anticancer Drug Screen. Data for the cln2 rad14 strain (AID 165);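 also: 0% = growth equal to vehicle treated cultures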; details: S. cerevisiae cln2 rad14 strain, at 50.0 µM, hits give high values
How it was run: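 Yeast carrying cln2 and rad14 alterations (cell cycle control and DNA damage repair) were exposed to compounds. Growth inhibition was measured against vehicle-treated controls.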

[5] = NCI Yeast Anticancer Drug Screen. Data for the bub3 strain (AID 167); details: S. cerevisiae bub3 mutant strain, at 50.0 µM, hits give high values
How it was run: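 Inhibition values come from growth of compound-treated mutant yeast normalised to vehicle-treated controls.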

[6] = NCI Yeast Anticancer Drug Screen. Data for the mlh1 rad18 strain (AID 175); details: S. cerevisiae mlh1 rad18 strain growth inhibition; at 50.0 µM; hits give high values
How it was run: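 Growth inhibition of the yeast strain was measured after compound exposure and expressed relative to vehicle-treated controls. The strain carries defined defects in DNA damage repair.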

Measured: growth inhibition

CCCCCCCCCCCCCCCCNc1nc(=O)n(C2CC(O)C(COP(=O)(O)OC3CC(n4cc(F)c(=O)[nH]c4=O)OC3CO)O2)cc1F (stereo unspecified)
inactive: [1] -2.05% | [2] -6.05% | [3] -25.9% | [4] 0.95% | [5] -42.6% | [6] -31.6%

Clc1cc(Cl)c2ncccc2c1
inactive: [1] 4.05% | [2] 17.9% | [3] 3.3% | [4] -30.2% | [5] 17.8% | [6] 11.8%

COCC(C)OC(=O)c1ccccc1 (stereo unspecified)
inactive: [1] 23.8% | [2] -0.8% | [3] -9.9% | [4] -23.4% | [5] -14.9% | [6] 31.9%

CC(C)(O)c1cc(=O)n(-c2ccccc2)[nH]1
inactive: [1] -6% | [2] -6.3% | [3] 6.55% | [4] -64.8% | [5] -18% | [6] -5.1%

COC(=O)CCCc1ccc2c(c1)CC1(C2)Cc2cc3c(cc2C1)CCCC3
inactive: [1] -14.5% | [2] -20.4% | [3] -11.2% | [4] -15.5% | [5] -11.9% | [6] -3.85%

NC1=NN(c2ccccc2)C(=O)C1C(=O)CCC(=O)Nc1cccc(Cl)c1 (stereo unspecified)
inactive: [1] 9.9% | [2] -1.8% | [3] -11.4% | [4] 18.2% | [5] 5.35% | [6] 2.1%

COC(=O)C1=CN=C(C(=O)OC)NN1
inactive: [1] 13.9% | [2] 0.25% | [3] -8.6% | [4] 15.8% | [5] -4.45% | [6] 3.15%

CCCCC(NC(=O)C(Cc1ccccc1)NC(=O)OCc1ccccc1)C(=O)O (stereo not drawn) (Cbz-Phe-[Nle]-OH; configuration not given here)
inactive: [1] 5.9% | [2] -1.2% | [3] -4.3% | [4] -31.8% | [5] -3.2% | [6] 9.05%

CN1CCN(CCSC(=O)C(O)(c2ccccc2)C2CCCC2)CC1 (stereo unspecified)
inactive: [1] 17.1% | [2] 16.6% | [3] 7.35% | [4] -17.2% | [5] 4.6% | [6] 24.8%

COC(=O)/C(C#N)=C/c1ccc2c(c1)OCO2
inactive: [1] 12.4% | [2] 7.65% | [3] 16.1% | [4] 11.2% | [5] 35.9% | [6] 28.2%

Cc1ccc(NC(=O)OCC2CC3C=CC2C3)cc1NC(=O)OCC1CC2C=CC1C2 (stereo unspecified)
inactive: [1] -21.2% | [2] -14.3% | [3] -14.8% | [4] -6.8% | [5] -3.25% | [6] 3.7%

O=C(NCCCCCCNC(=O)C1CCCN1C(=O)OCc1ccccc1)C1CCCN1C(=O)OCc1ccccc1 (stereo unspecified)
inactive: [1] 0.6% | [2] -24.2% | [3] -8.15% | [4] -1.9% | [5] -5.7% | [6] 6.4%

CCNC1CC(C(C)(C)NCC)CC=C1C (stereo unspecified)
inactive: [1] -31.4% | [2] -25.2% | [3] -38.7% | [4] -15.4% | [5] -46.9% | [6] -55.2%

O=C(Oc1ccc(C(=O)c2ccccc2)cc1)C(Cl)=C(Cl)Cl
inactive: [1] -6.95% | [2] -1.75% | [3] 7.7% | [4] -55.8% | [5] 7.35% | [6] -4%

O=C(Nc1ccc2c(c1)OCO2)O/N=C\c1ccccn1
inactive: [1] 9.15% | [2] 26.8% | [3] 17.7% | [4] 57.4% | [5] 9.4% | [6] 42.1%

CCC(CC)C(=O)O
inactive: [1] -11.2% | [2] -3.5% | [3] -34.4% | [4] -22.5% | [5] 7.85% | [6] -34.8%

COc1nc2[nH]ccc2c(=O)[nH]1
inactive: [1] -23.8% | [2] -25.2% | [3] -31.8% | [4] 3.15% | [5] -11.3% | [6] -11.1%

O=C(Nc1ccc(C(=O)O)cc1)Nc1cccc(F)c1
inactive: [1] 14.8% | [2] 8.35% | [3] 10.2% | [4] 14.6% | [5] 22.6% | [6] 13.8%

CCOC1(OCC)C([N+](=O)[O-])=CC(=[N+]([O-])O)C=C1[N+](=O)[O-]
inactive: [1] 3.8% | [2] -4.1% | [3] -7.15% | [4] 3.75% | [5] -8.8% | [6] -21.2%

Cc1ccc(C(=O)OC2C3(C)CCC(C3)C2(C)C)cc1 (stereo unspecified)
inactive: [1] 15.9% | [2] 18.3% | [3] 14.3% | [4] -37.2% | [5] 10.2% | [6] -0.15%

CC12CCC3c4ccc(OC(=O)c5ccc([N+](=O)[O-])cc5)cc4CCC3C1CCC2=O (stereo unspecified)
inactive: [1] 13.8% | [2] -6.95% | [3] -6.45% | [4] 5.75% | [5] -0.65% | [6] -1.75%

CCOC(=O)NC(Nc1ccc(OC(F)(F)F)cc1)(C(F)(F)F)C(F)(F)F
inactive: [1] -8.7% | [2] -8.2% | [3] -39.1% | [4] -1.25% | [5] -19.9% | [6] -0.3%

COc1ccc(C[n+]2ccccc2C#N)cc1OC
inactive: [1] 4.7% | [2] -13.8% | [3] -10.4% | [4] -15.8% | [5] 4.25% | [6] 3.2%

O=C1CC(=O)C(C(=O)c2ccccc2)N1 (stereo unspecified)
inactive: [1] 18.3% | [2] 8.55% | [3] 5.3% | [4] 1.8% | [5] 7.8% | [6] -2.45%

O=C(Cc1ccccc1)NN1C(=O)/C(=C\c2ccc([N+](=O)[O-])cc2)SC1=Nc1ccccc1
inactive: [1] -2.8% | [2] -8.85% | [3] 52.1% | [4] 15.2% | [5] -18.9% | [6] 28.5%

C=C(C)c1ccccc1N
inactive: [1] -1.75% | [2] -40.4% | [3] -4.65% | [4] 6.95% | [5] -26.4% | [6] 14.1%

CON(C)c1nc(N)c(C#N)c(C#N)c1C#N
inactive: [1] 4.35% | [2] -23.7% | [3] 3.3% | [4] 13.4% | [5] 15% | [6] 7.45%

CC(=O)OC(C(=O)N1CC1)C(OC(C)=O)C(OC(C)=O)C(OC(C)=O)C(=O)N1CC1 (stereo unspecified)
inactive: [1] 24.1% | [2] 20.9% | [3] 25.4% | [4] 10.1% | [5] 28.6% | [6] 29.3%

O=C1C(Br)=CC(Br)=C/C1=N/Br
inactive: [2] 61.5% | [4] 61.1%
active: [1] 70.6% | [3] 85.2% | [5] 70% | [6] 78.5%

CCOC1=C([N+](=O)[O-])C(c2ccccc2)NC1=O (stereo unspecified)
inactive: [1] 10.8% | [2] -0.6% | [3] -3% | [4] 15.1% | [5] -35.3% | [6] 11.7%

CN(c1cn(C2CC[C@@H](CO)O2)c(=O)[nH]c1=O)C1CCCCC1 (stereo partly specified)
inactive: [1] -35.8% | [2] -13.4% | [3] -58.4% | [4] -6% | [5] 5.35% | [6] -41.5%

O=[N+]([O-])c1cc([N+](=O)[O-])c(C(Cl)C(Cl)c2ccccc2)cc1C(Cl)C(Cl)c1ccccc1 (stereo unspecified)
inactive: [1] 2.4% | [2] 2.55% | [3] -18.9% | [4] 7.65% | [5] 0.6% | [6] -20.4%

COc1cc(CC2C(=O)NC(=O)NC2=O)ccc1OCc1ccccc1
inactive: [1] 17.8% | [2] -7.75% | [3] -5.1% | [4] -19.4% | [5] -21.4% | [6] -47%

Cc1ccc(Cc2n[nH]c(=O)n2/N=C\CC/C=N\n2c(Cc3ccc(C)cc3)n[nH]c2=O)cc1
inactive: [1] -13.9% | [2] -23.6% | [3] -18.1% | [4] -0.9% | [5] -28.9% | [6] -4.05%

CCCCSc1nc2ccc([N+](=O)[O-])cc2s1
inactive: [1] 40.6% | [2] -4.2% | [3] 37.5% | [4] 2.1% | [5] 4.45% | [6] 12.9%

O=C1N=C(C=c2ccc(=Cc3[nH]c(=O)[nH]c3O)cc2)C(=O)N1
inactive: [1] -5.95% | [2] -11.4% | [3] -14.9% | [4] 13.9% | [5] 8.35% | [6] 5.7%

CC(C)(O)CC(=O)/C=C\c1ccc2c(c1)OCO2
inactive: [1] 25.9% | [2] 27.9% | [3] 10.1% | [4] -11.9% | [5] -4.4% | [6] 4.35%

C=CC1CNCCC1CCC(=O)c1ccnc2ccc(OC)cc12 (stereo unspecified)
inactive: [1] 7.75% | [2] -9.6% | [3] -1.2% | [4] 5.85% | [5] 1.15% | [6] 4.4%

COC1(OC)C(N(C)C)=C(Cl)C(=O)/C1=C/C=O
inactive: [1] 7.75% | [2] -10.7% | [3] -16.9% | [4] -6.65% | [5] 13.8% | [6] -16.4%

Cc1ccc(C(=O)Oc2ccccc2)cc1
inactive: [1] -3.35% | [2] -5.1% | [3] -11.7% | [4] -34.2% | [5] -7.2% | [6] -20%

Oc1ccccc1/C=N/c1nc(-c2ccccc2)cs1.[Co].[O-]c1ccccc1/C=N/c1nc(-c2ccccc2)cs1
inactive: [1] 19.2% | [2] 5.9% | [3] 9.8% | [4] 22.4% | [5] 5.35% | [6] 21.2%
